# Measured values taken from PubChem BioAssay.
# Where “and” joins values, the source holds several entries; their conditions need not be identical. Identical values can stand only once. Records with an inconclusive call do not appear. Calls of active or inactive are those of the source.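 The calls were made as follows, unless noted: active = normalized viability below 100% at a tested concentration; inactive = the rest.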
# How the values were obtained:
# [1] = Wnt pathway potentiators raising nuclear beta-catenin – imaging, WNT3A-conditioned medium, mouse C2C12, NPC library, primary screen (AID 1117326; in the data active = nuclear beta-catenin stimulation mostly above about 4.2%, no sharp cut-off; inactive = mostly below about 10%); conditions: stronger effect = higher value
# [2] = stimulators of insulin release from INS-1E, primary screen, cell-based, 5 mM glucose, NPC library (AID 1117329;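 active = compound raises insulin release from rat beta cells at 5 mM glucose, no numeric limit stated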); conditions: rat INS-1E insulin secretion, at 10 µM, stronger effect = higher value
# [3] = growth inhibition of GSK3B-pretreated HCT116 cells – cell-based, CellTiter-Glo, 0.2 to 20 µM (AID 1117336;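 active = compounds lowering colon cancer cell viability after pretreatment blocking the GSK3B kinase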); conditions: HCT116 viability after GSK3B inhibitor, at 20 µM, stronger effect = higher value
# [4] = inhibition of endothelial tube formation, primary screen, imaging, VEGF stimulated, CD31 staining, tube area, NPC library (AID 1117340;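 active = compound that reduces growth-factor-driven endothelial tube area in a mixed cell culture, no cutoff stated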); conditions: VEGF-stimulated ADSC/ECFC co-culture, at 10 µM, stronger effect = higher value
# [5] = GLP1 release stimulators, primary, NCI-H716, NPC library (AID 1117341;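 active = compound raises GLP1 secretion from the human gut endocrine cells, with no numeric limit stated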); conditions: NCI-H716 cells, at 10 µM, stronger effect = higher value
# [6] = HCT116 colon cancer cell growth inhibition, primary screen, CellTiter-Glo luminescence, NPC library (AID 1117342;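 active = compounds that lower survival of HCT116 colon cancer cells in the luminescence readout, no numeric limit stated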); conditions: at 20 µM (top of the series)
# [7] = reduced SW480 viability measured with CellTiter-Glo, NPC library, primary (AID 1117343;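 active = compounds that lower viability of the colon cancer cells in the luminescence readout, with no numeric limit stated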); conditions: CellTiter-Glo luminescence; at 20 µM (top of the series) unless noted
# [8] = NPC library primary testing for decreased DLD-1 cell viability via CellTiter-Glo (AID 1117346;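 active = compounds that lower survival of DLD-1 colon cancer cells in the luminescence readout, no cutoff given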); conditions: DLD-1 viability, CellTiter-Glo luminescence; at 20 µM (top of the series)
# [9] = viability loss in pontine glioma line – cell-based, SU-DIPG-XVII, MIPE5.0, CellTiter-Glo, qHTS, dose response (AID 1347060; cut-off not given, nearly all actives have AC50 up to about 26 µM;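 also: cells exposed to compound for 48 hours before viability readout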); conditions: CellTiter-Glo ATP luminescence
# [10] = viability loss in pontine glioma line – cell-based, SU-DIPG-XIII, MIPE4.0, CellTiter-Glo, qHTS, dose response (AID 1347061; cut-off not given, nearly all actives have AC50 up to about 37 µM;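 also: cells exposed to compound for 48 hours before readout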); conditions: CellTiter-Glo ATP luminescence
# [11] = viability loss in pontine glioma line – cell-based, JHH-DIPG-1, MIPE4.0, CellTiter-Glo, qHTS, dose response (AID 1347062; cut-off not given, nearly all actives have AC50 up to about 27 µM;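 also: cells exposed to compound for two days before readout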); conditions: JHH-DIPG-1 viability, CellTiter-Glo ATP luminescence
# [12] = growth inhibition of DIPG cells – cell-based, MIPE5.0 library, qHTS (AID 1347068; cut-off not given, nearly all actives have IC50 up to about 30 µM;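 also: cells exposed to compound for 48 hours before viability readout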); conditions: SU-DIPG-XXV viability
# [13] = viability loss with induced miR-34 in A549 – imaging, A549 dox-inducible miR-34, nuclei and caspase counts, primary screen (AID 1347080;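 active = compounds whose cell count with miR-34 switched on is under 0.7 times the count with it off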); conditions: A549 miR-34 inducible, Hoechst nuclei count, 48 h
# [14] = MELAS cybrid and Rieske KO viability enhancers – cell-based, MELAS cybrids, Rieske KO mouse fibroblasts, CellTiter-Glo, primary screen (AID 1508586;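 active = mean z-score across replicates of 1.96 or higher in either the MELAS or the Rieske mutant cell line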;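 also: z relative to plate mean and SD of compound and empty wells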); conditions: low glucose
# [15] = drug combination growth inhibition, ovarian cancer – cell-based, oncology-focused library, rucaparib conditional, profiling panel (AID 1508598); conditions: patient-derived ovarian cancer cells, CellTiter-Glo viability, 144 h, stronger effect = lower value
# [16] = test system: Aerobactin synthetase IucA (Klebsiella pneumoniae); test: inhibition of K. pneumoniae IucA enzyme – biochemical, Tocris library, absorbance (AID 1345561; call rule not given here;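 also: 100% = enzyme without compound and 0% = no enzyme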); conditions: purified IucA enzyme assay, absorbance (OD) read-out; stronger effect = lower value;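 tested at 8 µM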
# [17] = galactose survival enhancers in mitochondrial complex I cybrids – cell-based, galactose medium, ATP luminescence, primary screen (AID 1645843;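 active = z-score of at least 1.8 in each of two replicates, scored against plate mean and spread of sample wells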;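 also: positive z means more ATP and so rescue of galactose-driven cybrid death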); conditions: complex I mutant cybrid cells, 72 h, stronger effect = higher value
# [18] = stronger effect = lower value, cell number ratio, induced over uninduced
# [19] = measured here: relative caspase fold change +Dox/-Dox
# [20] = measured here: total cells with miR-34 induction, stronger effect = lower value
# [21] = measured here: total cells without miR-34 induction
smiles,measurement,setting,value
CNC(=O)c1cc(Oc2ccc(NC(=O)Nc3ccc(Cl)c(C(F)(F)F)c3)cc2)ccn1,nuclear beta-catenin stimulation,[1]; at 10 µM,-1.4% (inactive)
same,nuclear beta-catenin stimulation,"[1]; stimulation, at 2 µM",9.1%
same,insulin secretion stimulation,[2],0.4% (inactive)
same,viability decrease,[3],120% (active)
same,tube area decrease,[4],111% (active)
same,GLP1 secretion stimulation,[5],-3.6% (inactive)
same,inhibition of viability,[6],124% (active)
same,viability decrease (inhibition),[7],166% (active)
same,viability decrease (inhibition),[8],102% (active)
same,AC50,[9],14.8 µM (active)
same,AC50,[10],18.7 µM (active)
same,AC50,[11],18.7 µM (active)
same,IC50,[12],10.5 µM (active)
same,fold change,[13]; [18],0.979 (inactive) and 1.42 (inactive)
same,fold change,[13]; [19],0.87 and 0.612
same,cell count,[13]; [20],1320 and 3300
same,cell count,[13]; [21],1350 and 2320
same,z-score,"[14]; MELAS cybrid survival, CellTiter-Glo 48 h, stronger effect = higher value",-0.549 (inactive) and -0.383 (inactive)
same,z-score,"[14]; Rieske KO mouse fibroblast survival, CellTiter-Glo 72 h",0.813 and 0.844
same,viability,"[15]; at 0.000305 µM, OCI-C5x cells, with rucaparib 10 µM, 100% = cells with rucaparib alone",115% (inactive)
same,viability,"[15]; at 0.000305 µM, OCI-C5x cells, without rucaparib",112% (inactive)
same,viability,"[15]; at 0.000305 µM, OCI-P5x cells, with rucaparib 20 µM, 100% = cells with rucaparib alone",124% (inactive)
same,viability,"[15]; at 0.000305 µM, OCI-P5x cells, without rucaparib",97.6% (active)
same,viability,"[15]; at 0.00122 µM, OCI-C5x cells, with rucaparib 10 µM, 100% = cells with rucaparib alone",119% (inactive)
same,viability,"[15]; at 0.00122 µM, OCI-C5x cells, without rucaparib",111% (inactive)
same,viability,"[15]; at 0.00122 µM, OCI-P5x cells, with rucaparib 20 µM, 100% = cells with rucaparib alone",129% (inactive)
same,viability,"[15]; at 0.00122 µM, OCI-P5x cells, without rucaparib",99.4% (active)
same,viability,"[15]; at 0.00488 µM, OCI-C5x cells, with rucaparib 10 µM, 100% = cells with rucaparib alone",119% (inactive)
same,viability,"[15]; at 0.00488 µM, OCI-C5x cells, without rucaparib",114% (inactive)
same,viability,"[15]; at 0.00488 µM, OCI-P5x cells, with rucaparib 20 µM, 100% = cells with rucaparib alone",136% (inactive)
same,viability,"[15]; at 0.00488 µM, OCI-P5x cells, without rucaparib",99.4% (active)
same,viability,"[15]; at 0.0195 µM, OCI-C5x cells, with rucaparib 10 µM, 100% = cells with rucaparib alone",111% (inactive)
same,viability,"[15]; at 0.0195 µM, OCI-C5x cells, without rucaparib",112% (inactive)
same,viability,"[15]; at 0.0195 µM, OCI-P5x cells, with rucaparib 20 µM, 100% = cells with rucaparib alone",133% (inactive)
same,viability,"[15]; at 0.0195 µM, OCI-P5x cells, without rucaparib",101% (inactive)
same,viability,"[15]; at 0.0781 µM, OCI-C5x cells, with rucaparib 10 µM, 100% = cells with rucaparib alone",108% (inactive)
same,viability,"[15]; at 0.0781 µM, OCI-C5x cells, without rucaparib",106% (inactive)
same,viability,"[15]; at 0.0781 µM, OCI-P5x cells, with rucaparib 20 µM, 100% = cells with rucaparib alone",144% (inactive)
same,viability,"[15]; at 0.0781 µM, OCI-P5x cells, without rucaparib",99.6% (active)
same,viability,"[15]; at 0.313 µM, OCI-C5x cells, with rucaparib 10 µM, 100% = cells with rucaparib alone",111% (inactive)
same,viability,"[15]; at 0.313 µM, OCI-C5x cells, without rucaparib",116% (inactive)
same,viability,"[15]; at 0.313 µM, OCI-P5x cells, with rucaparib 20 µM, 100% = cells with rucaparib alone",144% (inactive)
same,viability,"[15]; at 0.313 µM, OCI-P5x cells, without rucaparib",105% (inactive)
same,viability,"[15]; at 1.25 µM, OCI-C5x cells, with rucaparib 10 µM, 100% = cells with rucaparib alone",116% (inactive)
same,viability,"[15]; at 1.25 µM, OCI-C5x cells, without rucaparib",120% (inactive)
same,viability,"[15]; at 1.25 µM, OCI-P5x cells, with rucaparib 20 µM, 100% = cells with rucaparib alone",155% (inactive)
same,viability,"[15]; at 1.25 µM, OCI-P5x cells, without rucaparib",114% (inactive)
same,viability,"[15]; at 5 µM, OCI-C5x cells, with rucaparib 10 µM, 100% = cells with rucaparib alone",123% (inactive)
same,viability,"[15]; at 5 µM, OCI-C5x cells, without rucaparib",126% (inactive)
same,viability,"[15]; at 5 µM, OCI-P5x cells, with rucaparib 20 µM, 100% = cells with rucaparib alone",31.8% (active)
same,viability,"[15]; at 5 µM, OCI-P5x cells, without rucaparib",116% (inactive)
OCC(CO)N[C@H]1C[C@](O)(CO)[C@@H](O)[C@H](O)[C@H]1O,nuclear beta-catenin stimulation,[1]; at 10 µM,3.1% (inactive)
same,nuclear beta-catenin stimulation,"[1]; stimulation, at 2 µM",5.1%
same,insulin secretion stimulation,[2],-1.5% (inactive)
same,viability decrease,[3],-12.8% (inactive)
same,tube area decrease,[4],7.6% (inactive)
same,GLP1 secretion stimulation,[5],1.9% (inactive)
same,inhibition of viability,[6],5.5% (inactive)
same,viability decrease (inhibition),[7],27.3% (inactive)
same,viability decrease (inhibition),[8],1.55% (inactive)
same,remaining activity,[16],123% (inactive)
same,fold change,[13]; [18],0.876 (inactive)
same,fold change,[13]; [19],1.87
same,cell count,[13]; [20],8920
same,cell count,[13]; [21],10200
same,z-score,[17],0.245 (inactive)
O=c1[nH]c2cc(C(F)(F)F)c(N3CCOCC3)cc2n(CP(=O)(O)O)c1=O,nuclear beta-catenin stimulation,[1]; at 10 µM,1.2% (inactive)
same,nuclear beta-catenin stimulation,"[1]; stimulation, at 2 µM",-0.5%
same,insulin secretion stimulation,[2],0.85% (inactive)
same,viability decrease,[3],17.9% (inactive)
same,tube area decrease,[4],-10.1% (inactive)
same,GLP1 secretion stimulation,[5],1% (inactive)
same,inhibition of viability,[6],6.1% (inactive)
same,viability decrease (inhibition),[7],-13.4% (inactive)
same,viability decrease (inhibition),[8],1.2% (inactive)
same,remaining activity,[16],126% (inactive)
same,fold change,[13]; [18],0.942 (inactive)
same,fold change,[13]; [19],1.52
same,cell count,[13]; [20],9280
same,cell count,[13]; [21],9850
same,z-score,[17],0.07 (inactive)
